Active and inactive are the calls of the source. How the source made its calls: active means hit-call score of the fitted dose curve at least 0.9, where 1 is the maximum; inactive means score below 0.9.

The experiment is described as follows: Tanguay_ZF_120hpf_DP24: Oregon State University Tanguay Lab 24 Hour Post-fertilization zebrafish Assay for Delayed Development (AID 2284390). The procedure: Tanguay_ZF_120hpf is a whole embryo, multiplexed endpoint assay using zebrafish larvae exposed for 120 hours post fertilization on a 96-well plate.Tanguay_ZF_120hpf_DP24 is […] measured or calculated from the Tanguay_ZF_120hpf assay. It is designed to make measurements of zebrafish development as detected with brightfield microscopy of developing zebrafish embryos.Data from the assay component Tanguay_ZF_120hpf_DP24 was analyzed into 1 assay endpoints. This assay endpoint, Tanguay_ZF_120hpf_DP24, was analyzed in the positive analysis fitting direction relative to DMSO as the negative control and baseline of activity. Using a type of morphology reporter, gain-of-signal activity can be used to understand changes in developmentals as they relate to the whole embryo. To generalize the intended target to other relatable targets, this assay endpoint is annotated to the zebrafish development intended target family, where the subfamily is embryonic morphogenesis.
Zebrafish husbandry: Tropical 5D wild-type adult zebrafish were housed in at an approximate density of 1000 per 100 gallon tank at the Sinnhuber Aquatic Research Laboratory, Oregon State University, Corvallis, OR. Each tank was kept at standard laboratory conditions of 28C on a 14-h light/10-h dark photoperiod in fish water consisting of reverse osmosis water supplemented with a commercially available salt (Instant Ocean). Spawning funnels were placed into the tanks the night prior, and embryos were collected and staged. To increase bioavailability, the chorion was enzymatically removed using pronase (63.6mg/ml, >/= 3.5U/mg, Sigma-Aldrich: P5147) at 4 hours post fertilization (hpf) using a custom automated dechorionator.Chemical exposures: Six hpf dechorionated embryos were placed 1 embryo per well in a 96-well plate prefilled with 90 ul of EM using automated embryo placement systems (AEPS). Ten microliters of each row of dilution plate 2 was added to 2 exposure plates. The final DMSO concentration used was 0.64% (vol/vol). Thirty-two embryos were also exposed to 5uM trimethyltin chloride (positive control). Plates were sealed to prevent evaporation and foil covered to reduce light exposure and kept in a 28C incubator. Embryos were statically exposed until 120 hpf. At 24 hpf, embryos were assessed for photomotor response using a custom photomotor response analysis tool (PRAT) and for developmental toxicity endpoints (MO24: mortality at 24 hpf, DP: developmental progression, SM: spontaneous movement, and NC: notochord distortion). At 120 hpf, locomotor activity was measured using Viewpoint Zebralab and assessed for 13 endpoints. Zebrafish acquisition and analysis program (ZAAP), a custom program designed to inventory, acquire, and manage zebrafish data, was used to collect developmental endpoints as either present or absent (i.e., binary responses were recorded). If mortality occurred for an embryo (at either 24 or 120 hpf), the non-mortality endpoints were not measured.
For the molecule `OCC(O)CC(F)(F)C(F)(F)C(F)(F)C(F)(F)C(F)(F)C(F)(F)C(F)(F)C(F)(F)F` (configuration not stated), the molecule was classed as inactive.

`OCC(F)(F)C(F)(F)C(F)(F)C(F)(F)C(F)(F)C(F)(F)CO`: the call was inactive.

Regarding `OCC(F)(F)C(F)(F)C(F)(F)CO`, the molecule was called inactive.

Turning to `CCN(CCO)S(=O)(=O)C(F)(F)C(F)(F)C(F)(F)C(F)(F)C(F)(F)C(F)(F)C(F)(F)C(F)(F)F`, the result was inactive.

As for `O=C(O)C(F)(F)C(F)(F)C(F)(F)OC(F)(C(F)(F)F)C(F)(F)F`, the call was inactive.

`COC(F)(C(F)F)C(F)(F)F` (configuration not stated): the molecule was called inactive.

`NC(=O)C(F)(F)C(F)(F)C(F)(F)C(F)F`: the outcome was inactive.

With `C[Si](Cl)(Cl)CCC(F)(F)C(F)(F)C(F)(F)C(F)(F)C(F)(F)C(F)(F)F`, the outcome was inactive.

Consider `O=S(=O)(Cl)C(F)(F)C(F)(F)C(F)(F)C(F)(F)C(F)(F)C(F)(F)C(F)(F)C(F)(F)F`, for which the molecule was classed as inactive.

In the case of `OC(O)C(F)(F)C(F)(F)F`, the molecule was called inactive.

As for `FC(F)(F)C(F)(F)C(F)(F)C(F)(F)C(F)(F)C(F)(F)CC[Si](Cl)(Cl)Cl`, the result was inactive.

As a reminder, the AC50 is the concentration at which the activity in the assay is half-maximal. `C=CC(=O)OCC(F)(F)C(F)(F)C(F)(F)COC(=O)C=C`: the AC50 is 14.1 µM (active).

As for `OCCCC(F)(F)C(F)(F)C(F)(F)C(F)(F)C(F)(F)C(F)(F)C(F)(F)C(F)(F)F`, the outcome was inactive.

Regarding `NC(=O)C(F)(F)C(F)(F)C(F)(F)C(F)(F)C(F)(F)C(F)(F)C(F)(F)F`, the molecule was called inactive.

With `O=C(O)CCC(F)(F)C(F)(F)C(F)(F)C(F)(F)C(F)(F)C(F)(F)C(F)(F)F`, the call was inactive.

With `OCCCCC(F)(F)C(F)(F)C(F)(F)C(F)(F)F`, the molecule was called inactive.

`CNS(=O)(=O)C(F)(F)C(F)(F)C(F)(F)C(F)(F)C(F)(F)C(F)(F)C(F)(F)C(F)(F)F`: the outcome was inactive.

As for `C=CC(=O)OCCC(F)(F)C(F)(F)C(F)(F)C(F)(F)F`, the call was inactive.

`C=CC(=O)OCC(F)(F)C(F)(F)C(F)(F)C(F)(F)C(F)(F)C(F)(F)C(F)(F)C(F)F`: the molecule was called inactive.

Take `NC(=O)C(F)(F)C(F)(F)C(F)(F)F`: the result was inactive.

Turning to `O=C(O)C(F)(F)C(F)(F)C(F)(F)OC(F)(F)F`, the molecule was classed as inactive.

As to `NC(=O)C(F)(F)C(F)(F)C(F)(F)C(F)(F)C(N)=O`, the call was inactive.

In the case of `CN(C(=O)C(F)(F)C(F)(F)C(F)(F)F)[Si](C)(C)C`, the molecule was called inactive.

As for `NS(=O)(=O)C(F)(F)C(F)(F)C(F)(F)C(F)(F)C(F)(F)C(F)(F)F`, the AC50 was 57.6 µM (active).

In the case of `O=C(O)CCC(F)(F)C(F)(F)C(F)(F)F`, the molecule was classed as inactive.

In the case of `O=S(=O)(OCC(F)(F)F)C(F)(F)C(F)(F)C(F)(F)C(F)(F)F`, the molecule was classed as inactive.

Take `CCOC(=O)CC(=O)C(F)(F)C(F)(F)F`: the molecule was classed as inactive.

Consider `O=S(=O)(O)CCC(F)(F)C(F)(F)C(F)(F)C(F)(F)C(F)(F)C(F)(F)C(F)(F)C(F)(F)F`, for which the AC50 is 79.2 µM (active).

Regarding `OCC(F)(F)C(F)(F)C(F)(F)C(F)(F)C(F)(F)C(F)(F)C(F)(F)C(F)(F)CO`, the molecule was called inactive.

Turning to `FC(F)(F)C(F)(F)C(F)(F)CC1CO1` (configuration not stated), the molecule was classed as inactive.

On to `FC(F)(F)C(F)(F)C(F)(F)C(F)(F)C(F)(F)C(F)(F)C(F)(F)CCI`, for which the molecule was classed as inactive.

Turning to `CO[Si](C)(CCC(F)(F)C(F)(F)C(F)(F)C(F)(F)C(F)(F)C(F)(F)F)OC`, the molecule was called inactive.

`NC(O)(C(F)(F)F)C(F)(F)F`: the outcome was inactive.

As for `OCC(O)CC(F)(F)C(F)(F)C(F)(F)C(F)(F)F` (configuration not stated), the call was inactive.

Consider `O=C(O)C(F)(F)C(F)(F)C(F)(F)C(=O)O`, for which the call was inactive.

Turning to `O=C(F)C1(F)C(F)(F)C(F)(F)C(F)(F)C(F)(F)C1(F)F`, the molecule was called inactive.

Consider `O=S(=O)(O)CCC(F)(F)C(F)(F)C(F)(F)C(F)(F)F`, for which the call was inactive.

Values taken from PubChem BioAssay (EPA / NIEHS).
